Screening data: PubChem, National Center for Advancing Translational Sciences (NCATS)
CHX counter: affects cycloheximide protein synthesis inhibition readout, counter-screen; cell reporter, cycloheximide protein synthesis inhibition counterscreen; max response, %; 300,000 compounds, 12% hits; in the data active = max response mostly above about 13%, no sharp cut-off; inactive = mostly below about 14%; note: read at 38.3 µM for the half of the compounds with a filed dose
LASV entry inh: blocks Lassa virus binding to or entry into cells. Lassa virus pseudotype entry inhibition, cell reporter. Potency, µM (doses to about 37.9 µM), hits mostly inhibitors. 300,000 compounds, 1.2% hits. AID 540256; calls by dose curve; tested in HEK293 cells; note: nearly all actives have a fitted effect of over 50% in size
AMA1-RON2 inh: AMA1-RON2 (P. falciparum) interaction inhibition; Potency, µM (titrated, usually from 58.2 µM), usual class: inhibitors; AID 720542; AlphaScreen AMA1-biotinylated RON2 peptide binding; 360,000 compounds, 0.2% hits; active = well fitted inhibition curve with a large enough effect; inconclusive = small, poorly fitted or top-dose-only effect; inactive = no such curve, though single readings can be large or run the other way; note: nearly all actives have a fitted effect of over 45% in size
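AMA1 (3D7) with his tag at 25 nM final met compounds first, then biotinylated RON2 peptide at 25 nM; detection used donor plus acceptor beads, 10 µg/mL apiece, read by AlphaScreen after 30 min at room temperature.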
Marburg entry inh: Marburg virus entry inhibition; Potency, µM (doses to about 37.8 µM), hits mostly inhibitors; Marburg virus pseudotyped entry inhibition, cell reporter; 300,000 compounds, 1.8% hits; calls by dose curve; tested in HEK293 cells
Shiga toxin inh: blocks Shiga toxin action in Vero cells; Vero cells, Shiga toxin protein synthesis inhibition reporter; inhibition, % at 38.7 µM; 290,000 compounds, 9.2% hits; in the data active = inhibition mostly above about 28%, no sharp cut-off; inactive = mostly below about 43%
Of the large screens only hits and unclear results are named; the others gave an inactive call. Only a selection was taken, and hits are over-represented in it overall.

COc1ccccc1-c1csc(Nc2ccc(Oc3ccccc3)cc2)n1	none (no result: CHX counter, LASV entry inh, Marburg entry inh, Shiga toxin inh)
COc1ccc2oc(=O)cc(CN3CCN(c4ccccc4F)CC3)c2c1	LASV entry inh inconclusive (no result: CHX counter, AMA1-RON2 inh, Shiga toxin inh)
CC(C)C(=O)N1CCN(c2ccc(NC(=O)c3ccc([N+](=O)[O-])o3)cc2Cl)CC1	LASV entry inh inconclusive, Marburg entry inh inconclusive
CCCCNC(=O)CNC(=S)N(CCCN1CCOCC1)Cc1cccs1	Marburg entry inh inconclusive
CNc1ccc2oc(C[C@@H]3OC4(CC[C@@H]3C)O[C@H](C(C)C(=O)c3ccc[nH]3)[C@H](C)C[C@H]4C)nc2c1C(=O)O (stereo partly drawn)	none (no result: LASV entry inh, AMA1-RON2 inh, Marburg entry inh)
CC(C)c1ccc(CNc2ccc3c(c2)ncn3C)cc1	CHX counter 60, Shiga toxin inh 104 (no result: LASV entry inh, Marburg entry inh)
CC(=O)c1c(C)[nH]c(C(=O)Nc2cccc(S(=O)(=O)N(C)c3ccccc3)c2)c1C	LASV entry inh inconclusive, Marburg entry inh 13µM
Cc1c(Cl)cccc1NC(=O)CCC(=O)N/N=C/c1ccc[nH]1	LASV entry inh inconclusive, Marburg entry inh 3.2µM
COCCn1c(C)cc(C(=O)CSc2cc(C)c3ccccc3n2)c1C	LASV entry inh inconclusive, AMA1-RON2 inh inconclusive, Marburg entry inh inconclusive
O=C1C(Cl)=C(Nc2ccccc2O)C(=O)N1c1ccccc1	CHX counter 45, Shiga toxin inh 67
COc1ccc(-c2cccc(-c3cc(=O)oc4cc(OC)cc(OC)c34)c2)cc1	none (no result: CHX counter, LASV entry inh, Marburg entry inh, Shiga toxin inh)
CCc1cccc(NC(=O)CSc2ncc3c(n2)-c2ccccc2N(Cc2ccccc2C)S3(=O)=O)c1	none (no result: CHX counter, AMA1-RON2 inh, Marburg entry inh, Shiga toxin inh)
N/C(=N\OC(=O)c1ccc(Cl)cc1)c1ccccn1	LASV entry inh inconclusive, Marburg entry inh inconclusive
Cc1ccc(C(=O)CCC(=O)OCC(=O)NNC(=O)c2ccc([N+](=O)[O-])cc2)cc1	Marburg entry inh inconclusive (no result: CHX counter, Shiga toxin inh)
CCOc1ccc(C2=NC(c3ccncc3)=Nc3ccc(C)cc3N2)cc1OCC	Marburg entry inh inconclusive (no result: CHX counter, AMA1-RON2 inh, Shiga toxin inh)
CCOC(=O)c1ccc(NC(=O)Nc2ccc(F)cc2)cc1	CHX counter 21, LASV entry inh inconclusive
CCCCCCCCCCCCCCCC(=O)OCC(O)C1OC(=O)C(O)=C1O (stereo not drawn)	none (no result: LASV entry inh, AMA1-RON2 inh, Marburg entry inh)
O=C(O/N=C1/CCCc2occc21)c1ccc(Cl)cc1Cl	CHX counter 54, Shiga toxin inh 86
CCOC(=O)/C(=C\c1cccc(O)c1)c1nc2sc(C)c(C)c2c(=O)[nH]1	LASV entry inh inconclusive, Marburg entry inh inconclusive
CC(C)Cc1nnc(NC(=O)C2CC(=O)N(c3ccc4c(c3)OCCO4)C2)s1 (stereo not drawn)	AMA1-RON2 inh inconclusive (no result: CHX counter, Shiga toxin inh)
O=C(Nc1cccc(S(=O)(=O)N2CCCCC2)c1)C1COc2ccccc2O1 (stereo not drawn)	none (no result: CHX counter, LASV entry inh, Marburg entry inh, Shiga toxin inh)
CCCc1ccc(/C=C2\C(=O)c3ccccc3C(O)=C2C(=O)OCC)cc1	CHX counter 19.9 (no result: LASV entry inh, AMA1-RON2 inh, Marburg entry inh)
O=C(CSc1nc2ccccc2c(=O)n1Cc1ccco1)N1CCCCCC1	CHX counter 17, LASV entry inh inconclusive
CCOC(=O)Nc1sc(C)c(C)c1C(N)=O	Marburg entry inh inconclusive
CCOc1ccccc1/C=C/C(=O)c1ccc(Cl)cc1	CHX counter 15, Marburg entry inh inconclusive
CC(C)NC(=O)N(C)C[C@H]1Oc2ncc(Br)cc2C(=O)N([C@H](C)CO)C[C@@H]1C	none (no result: CHX counter, LASV entry inh, Marburg entry inh, Shiga toxin inh)
COc1ccc(NC(=O)N(C)C[C@@H]2OCc3cnnn3CCCC(=O)N([C@H](C)CO)C[C@@H]2C)cc1	none (no result: CHX counter, LASV entry inh, Marburg entry inh, Shiga toxin inh)
C=CCNC(=O)c1c(Br)cnn1-c1ccc(C)cc1	CHX counter 45.0, Marburg entry inh inconclusive, Shiga toxin inh 58.7
COC1=C/C(=C/c2c(N)n3nc(-c4ccc(C)cc4)sc3nc2=O)C=CC1=O	CHX counter 54.5, Marburg entry inh inconclusive, Shiga toxin inh 76.2
COC(=O)/C(=N/Nc1ccccc1C)Sc1nnc(C(O)c2ccccc2)n1-c1ccccc1 (stereo not drawn)	none
CC(O)CNc1nc2sc3c(c2c(=O)n1CCc1ccccc1)CCCCC3 (stereo not drawn)	CHX counter 18, LASV entry inh 26µM, Marburg entry inh inconclusive
CC(=O)Nc1ccccc1C(=O)OCC(=O)c1ccccc1Cl	CHX counter 24, LASV entry inh inconclusive, Shiga toxin inh 53
C1CCC(C(CC2CCCCN2)C2CCCCC2)CC1 (stereo not drawn)	LASV entry inh 18µM, Marburg entry inh inconclusive
CCOc1ccccc1NC(=O)CCNC(=O)c1ccco1	LASV entry inh inconclusive
CCC(C)C(=O)Nc1nccs1 (stereo not drawn)	CHX counter 16
Cn1c(COc2ccc(F)cc2)nc2ccccc21	CHX counter 43, Marburg entry inh inconclusive, Shiga toxin inh 68
CCN(CC)c1ccc2cc(/C(N)=N/NC(=O)c3cccs3)c(=O)oc2c1	none (no result: LASV entry inh, AMA1-RON2 inh, Marburg entry inh)
O=C(CCc1nc(-c2ccccc2F)no1)Nc1ccc(Oc2ccccc2)cc1	LASV entry inh inconclusive
COc1ccc(/C(N)=N/OC(=O)c2ccc(Br)o2)cc1	Marburg entry inh inconclusive, Shiga toxin inh 84
COc1ccccc1CNC(=O)C(=O)NCCC1CCCCN1S(=O)(=O)c1cccs1 (stereo not drawn)	LASV entry inh inconclusive, Marburg entry inh inconclusive (no result: CHX counter, Shiga toxin inh)
O=C(Cc1ccc(Cl)cc1)Nc1ccc(Br)cc1	CHX counter 30, Shiga toxin inh 74
CC(C)CC(=O)Nc1cc2nn(-c3ccccc3)nc2cc1Cl	CHX counter 74.3, LASV entry inh inconclusive, Marburg entry inh inconclusive, Shiga toxin inh 115.0
Cc1[nH]nc(NNC(=O)c2ccccc2)c1[N+](=O)[O-]	none
O=C(Nc1ccc(Cl)cn1)Nc1ccc(Cl)cn1	none
CCOC(=O)C1CCN(C(=O)COC(=O)c2ccc(=O)n(Cc3ccccc3)n2)CC1	none (no result: CHX counter, Shiga toxin inh)
Cc1nnc(NCc2cccc(Cl)c2)c2ccccc12	none
Cc1ccc(C(=O)CNc2ccc(C)cc2C)cc1	CHX counter 13, AMA1-RON2 inh inconclusive (no result: Shiga toxin inh)
Cc1ccc(-c2c(CN3CCN(c4cc(C)ccc4C)CC3)csc2C)cc1	none (no result: CHX counter, AMA1-RON2 inh, Marburg entry inh, Shiga toxin inh)
CC(C)C[C@@H]1O[C@H](CCc2ccccc2)Cc2[nH]c(=S)[nH]c(=O)c21	none (no result: CHX counter, LASV entry inh, Marburg entry inh, Shiga toxin inh)
Cc1ccc(NC(=O)Nc2nnc(Cc3ccc([N+](=O)[O-])cc3)s2)cc1	CHX counter 50, Shiga toxin inh 77
O=C(c1ccc(Cl)cc1Cl)N1CCC(C(=O)N2CCOCC2)CC1	none
CC(=O)CSc1ccc(-c2nc3ccccc3[nH]2)cn1	CHX counter 16, LASV entry inh inconclusive, Marburg entry inh 6.3µM (no result: Shiga toxin inh)
O=C(/C=C/c1cccc(C(F)(F)F)c1)NNC(=O)c1ccncc1	none (no result: CHX counter, Shiga toxin inh)
CCCCNC(=O)c1ccc2c(OCC)n(CCCC)nc2c1	none (no result: LASV entry inh, Marburg entry inh)
O=c1cc(Nc2ccc3c(c2)OCCO3)[nH]c(=O)n1Cc1ccc(F)cc1	CHX counter 29, Shiga toxin inh 49
CCOC(=O)c1ccc2nc(C)c(C)nc2c1	LASV entry inh inconclusive, Shiga toxin inh 61
COCC(C)N=C1NN=C(c2cc(C)n(Cc3ccccc3Cl)c2C)CS1 (stereo not drawn)	CHX counter 55, Shiga toxin inh 108 (no result: LASV entry inh, Marburg entry inh)
CC(CN1CCCCC1)NC(=O)c1scnc1-c1ccccc1 (stereo not drawn)	none (no result: CHX counter, LASV entry inh, Marburg entry inh, Shiga toxin inh)
CC1CCN(C(=O)COC(=O)c2n[nH]c3ccccc23)CC1	CHX counter 41, Marburg entry inh inconclusive, Shiga toxin inh 79
O=C(/C=C/c1ccc2c(c1)OCO2)N1CCN(c2n[nH]c(=O)[nH]c2=O)CC1	none
O=C(Nc1ccc2c(c1)C(=O)N(CC1CCCO1)C2=O)c1cccc(Br)c1 (stereo not drawn)	CHX counter 25, LASV entry inh inconclusive, Shiga toxin inh 115
O=C(c1cccc(Cl)c1)N1CCCC(C(=O)N2CCCCCC2)C1 (stereo not drawn)	none
COc1c(C)cc(S(=O)(=O)Nc2cccc(-c3ccc(N4CCOCC4)nn3)c2)c(C)c1C	none (no result: CHX counter, AMA1-RON2 inh, Marburg entry inh, Shiga toxin inh)
